From PubChem BioAssay
CendR NRP1 mod: modulators of CendR peptide binding to NRP-1, primary screen, biochemical, fluorescence polarization, uHTS; FAM-RPARPAR peptide binding to NRP-1; inhibition, % at 25 µM; 360,000 compounds, 0.85% hits;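 active = inhibition or corrected inhibition above about 18%, plus a signal ratio from 0.5 to 1.5, limit read from the data, passing the limit was not always enough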
Myeloid diff 2: induction of myeloid progenitor differentiation, primary screen, cell-based, flow cytometry, MLPCN library; ER-HoxA9 myeloid progenitors, lysozyme-GFP differentiation; AID 624256, 2012; 360,000 compounds, 1% hits; calls only at 10 µM;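 active = normalized GFP-positive differentiation at or above the plate's own cutoff, the solvent-only control mean plus 3 SD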;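 also: cells exposed to compound for four days before flow analysis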
CRFBP-R2 block: antagonists of CRF-BP/CRF-R2 complex, primary screen, cell-based, HEK293, calcium dye fluorescence, uHTS. CRF-induced calcium fluorescence. inhibition, % at 11.8 µM. 350,000 compounds, 0.59% hits. AID 588475, 2011;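 active = inhibition of the ligand-induced calcium signal above about 50% at the single tested concentration, limit read from the data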
NadD inh: inhibitors of S. aureus NadD, primary screen, biochemical, colorimetric, uHTS; Nicotinate-nucleotide adenylyltransferase NadD (Staphylococcus aureus N315); purified NadD enzyme, colorimetric absorbance read-out; inhibition, % at 20 µM; 360,000 compounds, 0.78% hits; in the data active = inhibition above about 26%
FAS-TE inh: FAS thioesterase domain inhibitors, primary screen, biochemical, fluorescence intensity, uHTS. Fatty acid synthase (Homo sapiens), P49327. recombinant FAS-TE, OMFH fluorogenic substrate, fluorescence endpoint. inhibition, % at 15 µM. 360,000 compounds, 0.67% hits;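 active = compounds whose normalised, plate-corrected inhibition of enzyme fluorescence in the single-dose primary screen is 50% or more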;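 also: 0% = DMSO with enzyme and 100% = substrate without enzyme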
NadD inh conf: inhibitors of S. aureus NadD, confirmation, biochemical, colorimetric, single concentration. AID 624309, 2012. purified S. aureus NadD, colorimetric enzyme assay. inhibition, % at 20 µM. shares compounds with NadD inh. 2,000 compounds, 13% hits; in the data active = inhibition mostly above about 42%, no sharp cut-off; inactive = mostly below about 42%
Numbers without * were called inactive. Most compounds without a hit are left out; they make up all but 3.6% or so of the library.

What do the screens show for `CCC(C)N=Cc1c(Nc2ccccc2)nc2c(C)cccn2c1=O` (stereo not given)?
CendR NRP1 mod: 0; Myeloid diff 2: inactive; CRFBP-R2 block: -3; NadD inh: 7; FAS-TE inh: 28

How did CC(C)C[C@H]1CNC(=S)N1CC1CCCN1C[C@H](Cc1ccccc1)N1C[C@H](Cc2ccc(O)cc2)N(CC2CCCCC2)C1=S (stereo not given in full) do in these assays?
CendR NRP1 mod: 0; Myeloid diff 2: inactive; CRFBP-R2 block: -6; NadD inh: 32*; FAS-TE inh: -96; NadD inh conf: -1

Results for CC1CCc2c(sc(NC(=O)COC(=O)c3ccc(NC(=O)CC#N)cc3)c2C#N)C1 (stereo not given) ?
CendR NRP1 mod: -26; Myeloid diff 2: inactive; CRFBP-R2 block: -14; NadD inh: 36*; FAS-TE inh: 9; NadD inh conf: 17

Results for C[C@H]1CN([C@@H](C)CO)C(=O)c2cc(C#Cc3cccnc3)cnc2O[C@H]1CN(C)Cc1ccc(F)cc1 ?
CendR NRP1 mod: -3; Myeloid diff 2: inactive; CRFBP-R2 block: -4; NadD inh: 39*; FAS-TE inh: -4; NadD inh conf: 16

What do the screens show for `Cc1ccc(-c2csc(NC(=O)c3cccc(C)c3)c2C(=O)O)cc1`?
CendR NRP1 mod: -19; Myeloid diff 2: inactive; CRFBP-R2 block: 28; NadD inh: -2; FAS-TE inh: 1

Results for Cc1nc2ccc(C(=O)N3CCCC(CO)(Cc4ccc(F)cc4F)C3)cc2nc1C (stereo not given) ?
CendR NRP1 mod: 12; Myeloid diff 2: inactive; CRFBP-R2 block: -5; NadD inh: 7; FAS-TE inh: -2

How did O=C(/C=C/c1cccs1)Nc1ccc(N2CCOCC2)c(S(=O)(=O)Nc2cc(Cl)ccc2Cl)c1 do in these assays?
CendR NRP1 mod: 4; Myeloid diff 2: inactive; CRFBP-R2 block: -38; NadD inh: 34*; FAS-TE inh: 25; NadD inh conf: 16

How did CC(Oc1ccc(C(C)(C)C)cc1)c1ccnc2nc(/N=C/N(C)C)nn12 (stereo not given) do in these assays?
CendR NRP1 mod: 8; Myeloid diff 2: inactive; CRFBP-R2 block: -3; NadD inh: 1; FAS-TE inh: 8

Results for COc1ccccc1-c1cc2nc(-c3ccccc3)cc(N3CCN(C(=O)c4ccoc4)CC3)n2n1 ?
CendR NRP1 mod: 7; Myeloid diff 2: inactive; CRFBP-R2 block: -13; NadD inh: 47*; FAS-TE inh: 22; NadD inh conf: 32

How did CC(C)N1CC=C2C(C#N)=C(N)C(C#N)(C#N)C(c3ccccc3)C2C1 (stereo not given) do in these assays?
CendR NRP1 mod: 39; Myeloid diff 2: inactive; CRFBP-R2 block: -27; NadD inh: 2; FAS-TE inh: -13

Results for O=C1NC(=O)C(=O)N1 ?
CendR NRP1 mod: -14; Myeloid diff 2: inactive; CRFBP-R2 block: -9; NadD inh: -2; FAS-TE inh: -3

Results for Cc1cccc(C(CC(=O)NCc2ccco2)c2ccccc2)c1O (stereo not given) ?
CendR NRP1 mod: 3; Myeloid diff 2: inactive; CRFBP-R2 block: 3; NadD inh: -7; FAS-TE inh: -2

What do the screens show for `CCCSc1nnc(NC(=O)c2sc3nc(-c4cccs4)ccc3c2N)s1`?
CendR NRP1 mod: -101; Myeloid diff 2: inactive; CRFBP-R2 block: 15; NadD inh: 37*; FAS-TE inh: 1; NadD inh conf: 10

Results for CC[C@]12c3[nH]c4cc(-c5ccco5)ccc4c3CCN1C(=O)[C@@H](CC(=O)NCC13CC4CC(CC(C4)C1)C3)C[C@@H]2C(=O)N1CCN(C(=O)c2ccco2)CC1 ?
CendR NRP1 mod: -54; Myeloid diff 2: inactive; CRFBP-R2 block: -2; NadD inh: 40*; FAS-TE inh: 20; NadD inh conf: 20

Results for Cc1c(NC(=O)/C(C#N)=C/c2ccc(-c3ccc(Cl)c(Cl)c3)o2)c(=O)n(-c2ccccc2)n1C ?
CendR NRP1 mod: -15; Myeloid diff 2: inactive; CRFBP-R2 block: 14; NadD inh: 33*; FAS-TE inh: 41; NadD inh conf: 8

What do the screens show for `Cc1nc2ccc(NC(=O)c3ccc(Cl)c(NC(=O)c4cccs4)c3)cc2s1`?
CendR NRP1 mod: -14; Myeloid diff 2: inactive; CRFBP-R2 block: 19; NadD inh: 28*; FAS-TE inh: 10; NadD inh conf: 14

How did Cc1cccc(S(=O)(=O)NC(=O)C2(C)CCN2C(=O)c2c(C)noc2C)c1 (stereo not given) do in these assays?
CendR NRP1 mod: 1; Myeloid diff 2: inactive; NadD inh: -3; FAS-TE inh: -3

How did CCc1nc2ccc(C(=O)NCc3cccs3)cn2c1N(CCC(C)C)CCN(C)C do in these assays?
CendR NRP1 mod: 1; Myeloid diff 2: inactive; NadD inh: -12; FAS-TE inh: -4

How did CCOc1ccc(NC(=O)CN(C)C(=O)COc2cccc3c2OC(C)(C)C3)cc1OCC do in these assays?
CendR NRP1 mod: 13; Myeloid diff 2: inactive; CRFBP-R2 block: 1; NadD inh: 2; FAS-TE inh: -4

Results for O=C(Cn1nc(-c2ccc(Cl)cc2)c2ccccc2c1=O)NN1CCOCC1 ?
CendR NRP1 mod: 10; Myeloid diff 2: inactive; CRFBP-R2 block: 0; NadD inh: 1; FAS-TE inh: -2

How did CCCCOCCCN1CC(=O)N2[C@@H](Cc3c([nH]c4ccccc34)C2(C)C)C1=O do in these assays?
CendR NRP1 mod: -3; Myeloid diff 2: inactive; CRFBP-R2 block: 2; NadD inh: -8; FAS-TE inh: 5

What do the screens show for `COc1cccc(-c2cc(N3CCN(C(=O)c4ccoc4)CC3)n3nc(-c4cccc(Cl)c4)cc3n2)c1`?
CendR NRP1 mod: -14; Myeloid diff 2: inactive; CRFBP-R2 block: -6; NadD inh: 37*; FAS-TE inh: 22; NadD inh conf: 20

What do the screens show for `COc1ccccc1-c1cc(C(=O)Nc2sc3c(c2C#N)CCC(C)C3)c2ccccc2n1` (stereo not given)?
CendR NRP1 mod: 0; Myeloid diff 2: inactive; CRFBP-R2 block: -6; NadD inh: 54*; FAS-TE inh: 42; NadD inh conf: 19

What do the screens show for `CCOC(=O)c1ccc2c(c1)nc(SC/C(O)=C(\C#N)c1nc3ccccc3[nH]1)n2CC`?
CendR NRP1 mod: -32; Myeloid diff 2: inactive; CRFBP-R2 block: 9; NadD inh: 33*; FAS-TE inh: -11; NadD inh conf: 15

How did O=C(Nc1cc(S(=O)(=O)N2CCOCC2)ccc1O)c1ccc(S(=O)(=O)N2CCCCC2)cc1 do in these assays?
CendR NRP1 mod: 7; Myeloid diff 2: inactive; CRFBP-R2 block: -7; NadD inh: 4; FAS-TE inh: -8

Results for O=C(NCc1ccc(/C=N\NC(=O)C(=O)Nc2ccccc2Br)o1)C(=O)Nc1ccccc1 ?
CendR NRP1 mod: -52; Myeloid diff 2: inactive; CRFBP-R2 block: 9; NadD inh: 36*; FAS-TE inh: 10; NadD inh conf: 8
